# Laboratory results published in PubChem BioAssay.
# Activity calls are given as the source filed them.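 The calls were made as follows, unless noted: active = NADPH fluorescence slope more negative than the mean of all samples by about 3 SD, 99.7% confidence; inactive = the rest.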
# Columns and labels:
# [1] = inhibitors of TNFa-induced NFkB p65 translocation, primary screen, imaging, HUVEC, MLSMR starter and 10KST1 sets (AID 438;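 active = inhibition above 20% together with a positive visual image hit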;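 also: compound added about 3h40 before a 20 min TNFalpha stimulation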;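 as to inhibition: signal is the nuclear over cytoplasmic p65 intensity ratio per well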); settings: HUVEC TNFa-induced p65 nuclear translocation; cell count: measured here: nuclei count (cytotoxicity indicator), at 2.08 µM; inhibition: at 2 µM, stronger effect = higher value, 0% TNFa-plus-vehicle, 100% no-TNFa wells
# [2] = reduction of polyQ htt aggregates in cells – imaging, exon1htt(103Q)mCFP cells, high-content imaging, primary screen (AID 483;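 active = visual image review flags a hit and inhibition of aggregation exceeds 20%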;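 also: compound exposure lasted 3 days before fixation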;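 as to nuclei count: percent of the per-plate median nuclei count of sample wells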); settings: exon1htt(103Q)mCFP cell line, aggregate imaging, at 2 µM; inhibition of aggregation: stronger effect = higher value; nuclei count: measured here: cell count, toxicity
# [3] = endothelial E-selectin expression blockers – imaging, HUVEC, immunofluorescence, MLSMR starter and 10KST1 sets, primary screen (AID 487;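 active = visually confirmed hit in the image check and inhibition above 20%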;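 as to inhibition: signal is fraction of cell area covered by stained E-selectin grains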;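 as to nuclei count: 100% = median nuclei count of all wells on the same plate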); settings: HUVEC TNFalpha-induced E-selectin immunofluorescence imaging, at 2 µM; inhibition: stronger effect = higher value; nuclei count: measured here: cell number, toxicity
# [4] = target: Voltage-gated potassium channel subunit beta-2 (Rattus norvegicus) (UniProt P62483); assay: inhibitors of rat Kvbeta2 reductase activity – biochemical, NADPH fluorescence, primary screen (AID 622;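 active = fluorescence slope higher than the sample average by over 3 SD, cut at about -0.22 in these data, passing the limit was not always enough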;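 also: slope of raw intensity against log time taken from 70 to 1610 s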); settings: recombinant KvBeta, 4-cyanobenzaldehyde reduction, at 10 µM, stronger effect = higher value
# [5] = target: Voltage-gated potassium channel subunit beta-2 (Rattus norvegicus) (UniProt P62483); assay: enhancers of rat Kvbeta2 NADPH turnover – biochemical, NADPH fluorescence, primary screen (AID 623); settings: Recombinant KvBeta, NADPH fluorescence decrease slope, 10 min; at 10 µM; stronger effect = lower value;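 also: fluorescence intensity change per second fitted from 20 to 320 s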
# [6] = target: Alpha-2C adrenergic receptor (Homo sapiens) (UniProt P18825); assay: compounds altering alpha2C-coupled GIRK flux – cell-based, HEK293 alpha2C/GIRK1/2, thallium flux, primary screen (AID 624;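 active = fluorescence slope after compound addition differing from the mean of all screened samples at 99.7% confidence, in either direction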;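 also: slope of fluorescence ratio to pre-addition baseline per second over 15 to 24 s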); settings: thallium flux BTC fluorescence, at 10 µM, actives lie on both sides
# [7] = blockers of RIG-like receptor reporter activation – cell-based, Sendai virus stimulus, luciferase, 10K MLSCN set, TLR/RLR signaling modifier project, primary screen (AID 602276;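 active = inhibition at or above 50% at 10 µM; inactive = inhibition below 50%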;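 also: firefly luciferase from ISG56 promoter only with Renilla not read in this screen; 0% = Sendai virus plus DMSO and 100% = medium plus DMSO without virus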); settings: HEK293 RL24 IRF3 luciferase reporter, at 10 µM, stronger effect = higher value
# [8] = TLR3 IRF3 reporter activation blockers – cell-based, poly I:C stimulus, luciferase, 10K MLSCN set, primary screen (AID 602277;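 active = inhibition of the reporter signal at or above 50%; inactive = inhibition below 50%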); settings: HEK293-TLR3 RL24 IRF3 luciferase reporter, at 10 µM, stronger effect = higher value
# Chain of Voltage-gated potassium channel subunit beta-2 (Rattus norvegicus) (P62483 whole entry, looked up): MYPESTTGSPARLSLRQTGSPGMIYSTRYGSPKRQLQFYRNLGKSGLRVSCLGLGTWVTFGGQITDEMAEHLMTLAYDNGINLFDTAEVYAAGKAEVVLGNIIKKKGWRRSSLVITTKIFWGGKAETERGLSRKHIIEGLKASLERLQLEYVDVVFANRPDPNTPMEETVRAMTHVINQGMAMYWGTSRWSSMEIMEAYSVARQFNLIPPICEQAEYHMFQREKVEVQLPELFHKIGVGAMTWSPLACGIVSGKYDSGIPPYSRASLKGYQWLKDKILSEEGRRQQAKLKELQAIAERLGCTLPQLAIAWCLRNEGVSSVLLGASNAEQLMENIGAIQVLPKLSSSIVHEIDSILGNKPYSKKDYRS
# Chain of Alpha-2C adrenergic receptor (Homo sapiens) (P18825 whole entry, looked up): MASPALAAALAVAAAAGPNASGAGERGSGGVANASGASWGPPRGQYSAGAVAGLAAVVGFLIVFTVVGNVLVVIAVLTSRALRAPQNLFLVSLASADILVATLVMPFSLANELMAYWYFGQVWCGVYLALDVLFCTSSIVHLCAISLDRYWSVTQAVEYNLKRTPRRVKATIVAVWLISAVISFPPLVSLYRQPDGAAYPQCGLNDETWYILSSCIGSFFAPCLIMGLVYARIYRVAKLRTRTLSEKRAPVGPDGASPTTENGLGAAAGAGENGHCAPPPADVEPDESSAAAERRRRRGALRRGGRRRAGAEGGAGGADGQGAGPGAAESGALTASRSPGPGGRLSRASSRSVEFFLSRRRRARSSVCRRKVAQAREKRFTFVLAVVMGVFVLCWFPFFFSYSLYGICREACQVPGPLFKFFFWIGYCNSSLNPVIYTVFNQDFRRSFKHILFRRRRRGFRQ
SMILES,cell count [1],inhibition [1],inhibition of aggregation [2],nuclei count [2] [%],inhibition [3],nuclei count [3] [%],fluorescence slope [4],NADPH fluorescence slope [5],slope [6],inhibition [7],inhibition [8]
Cc1ccc(S(=O)(=O)N2CCN(C(=O)c3cc(=O)[nH]c4ccccc34)CC2)c(C)c1,539,-11.9% (inactive),-23.6% (inactive),100,5.3% (inactive),162,-0.5 (inactive),-2.6e-05 (inactive),0.00525 (inactive),17.3% (inactive),31% (inactive)
Cc1nc(-c2cccc(-c3noc(C)n3)c2)no1,341,2.2% (inactive),-8.5% (inactive),105,11.4% (inactive),108,-0.473 (inactive),-4.9e-05 (inactive),0.00665 (inactive),-12.8% (inactive),-3.56% (inactive)
CCCOC(=O)C1[C@H]2C(=O)N(CCCOC)C[C@]23C=C[C@H]1O3 (some centres not stated),706,-12.9% (inactive),-14.9% (inactive),112,-21.6% (inactive),118,-0.605 (inactive),3.2e-05 (inactive),0.00864 (inactive),11.7% (inactive),15.6% (inactive)
Cc1nnc(NC(=O)CSc2nnc(-c3ccc(S(=O)(=O)N4CCCC4)cc3)n2C)s1,575,-16.3% (inactive),14.6% (inactive),85.9,-21.6% (inactive),91.4,-0.495 (inactive),-2.2e-05 (inactive),0.00452 (inactive),17.1% (inactive),17.7% (inactive)
COc1ccc(C(=O)NCc2nc3ccccc3[nH]2)cc1OC,679,-0.5% (inactive),6.6% (inactive),82.2,-7.5% (inactive),112,-0.582 (inactive),3.9e-06 (inactive),0.0061 (inactive),-1.85% (inactive),25% (inactive)
N#CCCN(Cc1cccnc1)C(=O)Nc1ccc(Cl)c(Cl)c1,398,3.1% (inactive),-31.1% (inactive),109,-20.5% (inactive),99.6,-0.449 (inactive),5.4e-05 (inactive),0.0054 (inactive),15.4% (inactive),29.1% (inactive)
C=CCn1c(COc2ccc(CC)cc2)nnc1SC/C(O)=C(\C#N)c1nc2ccccc2[nH]1,705,-4.3% (inactive),3.6% (inactive),101,-10.1% (inactive),108,-0.379 (inactive),8.9e-06 (inactive),0.0031 (inactive),21.3% (inactive),14.4% (inactive)
CCOc1ccc(OCC)c(NS(=O)(=O)c2ccc3c(c2)n(C)c(=O)c(=O)n3C)c1,291,-2.4% (inactive),0.8% (inactive),109,-27.6% (inactive),107,-0.432 (inactive),-4.6e-05 (inactive),0.00533 (inactive),10.9% (inactive),13% (inactive)
Cn1c(SCC(=O)c2ccc(-c3ccccc3)cc2)nnc1-c1ccco1,248,4.3% (inactive),5.3% (inactive),67.6,-7.1% (inactive),118,-0.516 (inactive),-5.4e-05 (inactive),0.0027 (inactive),3.76% (inactive),1.41% (inactive)
O=C(NC1CCCCCC1)C1CCCN(S(=O)(=O)c2cccs2)C1 (configuration not stated),714,-6.2% (inactive),-1% (inactive),109,-27.6% (inactive),108,-0.428 (inactive),-6.4e-05 (inactive),0.00338 (inactive),-10.9% (inactive),2.4% (inactive)
C(#Cc1ccccc1)Cn1nnc2ccccc21,288,18% (inactive),11.6% (inactive),73.2,-5% (inactive),103,-0.336 (inactive),-2.1e-05 (inactive),0.00582 (inactive),-41.6% (inactive),-170% (inactive)
CCC(=O)c1cc(F)c(N2CCN(C(=O)c3ccco3)CC2)cc1C,611,-1.3% (inactive),-12.2% (inactive),128,-10.1% (inactive),104,-0.519 (inactive),-4.1e-05 (inactive),0.00579 (inactive),1.51% (inactive),-21.1% (inactive)
COCCn1c(=O)[nH]c2cc(C(=O)N3CCN(Cc4ccc5c(c4)OCO5)CC3)ccc2c1=O,742,-1.6% (inactive),-2% (inactive),122,-20.8% (inactive),115,-0.643 (inactive),-1.6e-05 (inactive),0.00392 (inactive),2.81% (inactive),-1.78% (inactive)
Cc1ccccc1NC(=O)CSc1nnc(Cc2cccn2C)n1-c1ccc(F)cc1,813,4.2% (inactive),0% (inactive),98.8,-61% (inactive),114,-0.618 (inactive),1.1e-05 (inactive),0.00577 (inactive),-3.98% (inactive),29.4% (inactive)
COCCCNC(=O)CSc1nc2ccc(N3CCOCC3)cc2c(=O)n1CCc1ccccc1,369,-1.6% (inactive),-0.2% (inactive),104,17% (inactive),113,-0.558 (inactive),1.6e-05 (inactive),0.00582 (inactive),-0.853% (inactive),-8.93% (inactive)
CC1(C)Cc2c(sc3c2c(=N)n(Cc2ccco2)c(=O)n3Cc2ccccc2)CO1,790,-10.7% (inactive),12% (inactive),101,-27.8% (inactive),112,-0.587 (inactive),2.3e-06 (inactive),0.0065 (inactive),13.1% (inactive),23.7% (inactive)
CCCCCCNC(=O)c1c(N)n(/N=C/c2ccco2)c2nc3ccccc3nc12,602,11.2% (inactive),-16.8% (inactive),79.6,26.4% (inactive),104,-0.251 (inactive),-6e-06 (inactive),0.00525 (inactive),11.1% (inactive),8.29% (inactive)
COc1ccc(-c2nnc(SCC(=O)N3CCCCC3)o2)cc1OC,670,-1.6% (inactive),5.7% (inactive),120,-85.6% (inactive),123,-0.543 (inactive),-9.6e-06 (inactive),0.00656 (inactive),3.05% (inactive),15.9% (inactive)
CS(=O)(=O)N(CC(=O)Nc1ccc2c(c1)OCCO2)Cc1ccccc1,348,-4.7% (inactive),-2.9% (inactive),107,9.6% (inactive),105,-0.413 (inactive),3.7e-05 (inactive),0.00583 (inactive),8.2% (inactive),17.2% (inactive)
O=C1c2ccccc2C(=O)N1CCCn1nnc(-c2ccc(N3CCOCC3)cc2)n1,319,-8.2% (inactive),28% (inactive),111,-80.5% (inactive),109,-0.619 (inactive),-1.3e-05 (inactive),0.00347 (inactive),15.2% (inactive),21.3% (inactive)
CCn1c(CCNC(=O)c2cccs2)nnc1SCC(=O)c1ccc(OC)cc1,263,0.8% (inactive),-4.7% (inactive),99.7,-94.1% (inactive),115,-0.398 (inactive),2.4e-05 (inactive),0.00289 (inactive),-4.44% (inactive),-7.83% (inactive)
Cc1cc(C)c2c(n1)nn1c(NCCCN3CCOCC3)cc(C)nc21,484,-4.5% (inactive),11.5% (inactive),119,-19.1% (inactive),114,-0.509 (inactive),-1.9e-05 (inactive),0.00545 (inactive),8.42% (inactive),21.2% (inactive)
S=C(c1ccc(N2CCOCC2)cc1)N1CCCCC1,375,-1.3% (inactive),4.1% (inactive),111,-68.1% (inactive),111,-0.535 (inactive),-2e-05 (inactive),0.00689 (inactive),-29.8% (inactive),-15.7% (inactive)
COC(=O)CCC(NC(=O)c1cc(-c2ccc3c(c2)OCCO3)oc1C)C(=O)OC (configuration not stated),320,20% (active),0.3% (inactive),104,13.3% (inactive),104,-0.48 (inactive),-3e-05 (inactive),0.00476 (inactive),-2.55% (inactive),-6.77% (inactive)
CC(C)(C)c1cc(NC(=O)c2cc(F)c(F)c(F)c2F)no1,405,-2.1% (inactive),-14.9% (inactive),104,-96.2% (inactive),112,-0.435 (inactive),-6.8e-06 (inactive),0.00297 (inactive),-23.2% (inactive),-90.4% (inactive)
CCOC(=O)c1c(NC(=O)c2cccs2)sc2c1CCN(C(=O)OCC)C2,416,-2% (inactive),-6.8% (inactive),99.7,14.8% (inactive),115,-0.192 (active),-6.6e-05 (inactive),0.0082 (inactive),10.1% (inactive),-1.84% (inactive)
CN1CCN(S(=O)(=O)c2ccc(NC(=O)Nc3cccc(Cl)c3)cc2)CC1,468,0.3% (inactive),-4.4% (inactive),91.8,36.5% (inactive),114,-0.614 (inactive),-3e-05 (inactive),0.00476 (inactive),-1.37% (inactive),-11.1% (inactive)
